Experimental data: PubChem BioAssay AID1992 (Sanford-Burnham Center for Chemical Genomics, 2009)
Hit rate of the full screen: of about 50,000 compounds, about 350 (0.7%) were called active. For the sample, actives were picked, then their nearest neighbours and some compounds at random. Unmarked numbers belong to inactive results. Cut-off read from the data, not from the text of the source: active = inhibition above about 60%; inactive = the rest.

Target: Dual specificity protein phosphatase 3 (Homo sapiens) (UniProt P51452)
Sequence (P51452 whole entry, looked up): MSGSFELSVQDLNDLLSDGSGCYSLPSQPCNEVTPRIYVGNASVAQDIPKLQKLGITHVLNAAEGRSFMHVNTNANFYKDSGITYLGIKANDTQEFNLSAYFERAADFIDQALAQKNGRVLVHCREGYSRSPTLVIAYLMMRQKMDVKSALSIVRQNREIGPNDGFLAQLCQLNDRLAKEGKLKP
Assay: VHR1 phosphatase inhibitors, primary screen, biochemical, colorimetric, HTS (AID 1992)
Conditions: recombinant VHR phosphatase, colorimetric substrate read-out; at 20 µM; stronger effect = higher value

Row | Compound | inhibition
1 | O=C(CSc1nc2ccccc2c(=O)n1-c1ccccc1)Nc1ccccc1 | -19.9%
2 | COc1ccc(Nc2ncnc3ccc(Br)cc23)cc1 | 0.8%
3 | C=CCc1ccccc1OCCOc1c(I)cc(/C=C2/SC(=S)N(C)C2=O)cc1OC | -23.1%
4 | COC(=O)Cn1cc(/C=C2\C(=O)NC(=O)N(c3cc(C)cc(C)c3)C2=O)c2ccccc21 | -5.9%
5 | CCOC(=O)c1c(N2C(=O)C3CC(C)=C(C)CC3C2=O)sc2c1CCCC2 (stereo not drawn) | -3.1%
6 | Cc1ccc(-c2ccc(C)cc2N)c(N)c1 | -3%
7 | Cc1cc(C(=O)N/N=C/c2ccc(Br)c([N+](=O)[O-])c2)n[nH]1 | -1.6%
8 | Cc1ccc(C(=O)NCCNc2ccc([N+](=O)[O-])cc2Cl)cc1 | -20.4%
9 | Cc1ccc(NC(=O)CC2SC(N)=NC2=O)c([N+](=O)[O-])c1 (stereo not drawn) | 24.8%
10 | CC1=C(C(=O)c2ccccc2)C(c2ccc([N+](=O)[O-])cc2)NC(=O)N1 (stereo not drawn) | -1.5%
11 | COc1ccc(N/C(C)=C/C(=O)c2ccc(F)cc2)cc1 | -8.4%
12 | O=c1[nH]c(=O)n(-c2ccc(Cl)cc2)c(O)c1/C=C1/C=CC=N1 | 37.9%
13 | CCCOc1ccc(C(=O)Nc2ccc(N(CC)CC)cc2)cc1 | -10.9%
14 | COc1ccc(N2C(=O)NC(=O)/C(=C/c3cccn3-c3ccc([N+](=O)[O-])cc3)C2=O)cc1 | -13.8%
15 | O=C(CCc1n[nH]c(=O)[nH]c1=O)N/N=C/c1ccc([N+](=O)[O-])cc1 | -17.4%
16 | CCOC(=O)CCCN1C(=O)/C(=C/c2ccccc2)SC1=S | -3.8%
17 | COc1cccc(N2C(=O)C=CC2=O)c1 | 49.6%
18 | CCOC(=O)c1c(NC(=O)c2ccccc2OC)sc(C(=O)Nc2ccccc2F)c1C | -11.7%
19 | CCOC(=O)C(=O)C1CCc2c([nH]c3ccc(C)cc23)C1=O (stereo not drawn) | -0.5%
20 | O=C(c1nn2c(c1Cl)NC(c1ccc(F)cc1)CC2C(F)(F)F)N1CCN(Cc2ccccc2)CC1 (stereo not drawn) | -2.9%
21 | CCOC(=O)C1=C(O)CSC1=Nc1ccc(F)cc1 | 104% (active)
22 | COC(=O)C(=C/C=C/N(C)C)C(=O)OC | -1.7%
23 | CCCCCCOc1ccc(/C=C2/C(=O)ON=C2c2ccccc2)cc1 | 1.2%
24 | Fc1cnc(NN=Cc2cccs2)nc1N1CCOCC1 | -10.8%

Row | Compound | inhibition
25 | Nc1nnc(CCC(=O)c2ccccc2)s1 | 78.1% (active)
26 | O=C(O)CCN1C(=O)/C(=C/c2ccc(-c3cc(Cl)ccc3Cl)o2)SC1=S | 73% (active)
27 | CCOC(=O)c1c(NC(=O)C23CC4CC(CC(C4)C2)C3)sc(C(=O)Nc2ccccc2OC)c1C | 120% (active)
28 | CC(=O)N(C1=C(Cl)C(=O)c2ccccc2C1=O)c1cccc(Br)c1 | 84.5% (active)
29 | Cc1cc(C)c(NS(=O)(=O)c2ccc3ccccc3c2)c(C)c1 | -0.6%
30 | O=c1oc2c(-c3cc(Cl)ccc3Cl)cc(O)cc2s1 | 14%
31 | O=C1N/C(=N/N=C/c2ccc3c(c2)OCO3)SC1c1ccccc1 (stereo not drawn) | -3.2%
32 | COC(=O)c1ccc(/C=N/Nc2nncc(-c3ccccc3)n2)cc1 | -34%
33 | Nc1ccc2nc(Sc3nc4ccc([N+](=O)[O-])cc4s3)sc2c1 | -10.9%
34 | COc1ccc(/C=C2/C(C)=C(C#N)c3nc(N)c(C#N)c(C)c32)cc1OC | 24%
35 | Cc1ccc(S(=O)(=O)N(Cc2ccccc2)c2ccccc2C(=O)NC2CCCC2)cc1 | -20.6%
36 | CCOC(=O)C1=C(C)N=c2s/c(=C\c3cc(OC)c(O)c(OC)c3)c(=O)n2C1c1ccccc1 (stereo not drawn) | 35.5%
37 | COc1ccc(C(=O)NC2CC(C)(C)NC(C)(C)C2)cc1OC | -52.9%
38 | COc1ccc(C(=O)/C=C/Nc2cccc(Cl)c2Cl)cc1 | 3.3%
39 | C/C(=N\NC(=O)c1cccc(Cl)c1)c1ccccc1O | -3.8%
40 | c1ccc(-c2nnc(SC3CCCC3)nc2-c2ccccc2)cc1 | -9.1%
41 | O=C(NCCCn1ccnc1)c1ccccc1[N+](=O)[O-] | 5.9%
42 | COc1ccc(/C=C2/SC(=S)N(Cc3ccccc3)C2=O)cc1OC | -6.8%
43 | Cc1cc(C)c2cccc(NC(=S)NC(=O)c3cccc([N+](=O)[O-])c3)c2n1 | -0.4%
44 | COc1ccc(C(=O)Nc2ccc3oc(-c4cc(Cl)c(OC)c(Cl)c4)nc3c2)cc1OC | 45.4%
45 | O=C1C=CC(=O)N1Nc1c(Cl)cc(Cl)cc1Cl | 102% (active)
46 | Cc1cc2c(cc1C)-c1nc3ccccc3c(=O)n1C(C)(C)C2 | -9.1%
47 | Cc1cc(C)cc(OCCCCNC(C)(C)C)c1 | -33.4%
48 | Cn1/c(=N/N=C/c2cc(Br)ccc2O)sc2ccccc21 | 114% (active)

Row | Compound | inhibition
49 | CC(=O)Oc1ccc(/C=C2\C=C(c3ccc(Br)cc3)OC2=O)c(OC(C)=O)c1 | 5.9%
50 | CC(NC(=O)C1CC(=O)N(c2ccc(Br)cc2)C1)c1ccccc1 (stereo not drawn) | 16.1%
51 | Cc1cc2c(cc1C)NC(CC(=O)Nc1ccccc1C(F)(F)F)C(=O)N2 (stereo not drawn) | -0.3%
52 | CCOC(=O)c1c(NC(=O)c2cc(OC)c(OC)c(OC)c2)sc(C(N)=O)c1C | 1.3%
53 | COc1ccc(C(=O)N2CCN(Cc3cccc(OC)c3OC)CC2)cc1OC | -15.2%
54 | C=CCN1C(=O)/C(=C\c2cc(OC)c(O)c([N+](=O)[O-])c2)C(=O)NC1=S | 3.8%
55 | Cc1c(C#N)sc2nc(-c3ccccc3)nc(/N=C/N(C)C)c12 | -22.8%
56 | Clc1cccc(CN2CCN(C3CCN(Cc4ccccc4)CC3)CC2)c1 | -6.2%
57 | O=C1N/C(=N\N=C\c2ccccc2O)SC1Cc1cccc(C(F)(F)F)c1 (stereo not drawn) | -19.6%
58 | O=[N+]([O-])c1nonc1NCn1nnc2ccccc21 | -8%
59 | CCOc1cc(/C=N/n2cnnc2)ccc1OCCOc1ccccc1C | -20.4%
60 | CC12CCC(CC1=O)C(C)(C)N2 (stereo not drawn) | -18.3%
61 | CCOC(=O)c1c(NC(=O)Cc2ccc(Cl)cc2)sc(C(=O)Nc2ccccc2OC)c1C | 103% (active)
62 | O=c1[nH]c(=S)n(-c2cccc(Cl)c2)c(O)c1/C=C1/C=CC=N1 | 87.4% (active)
63 | Cc1cc(OCC(=O)Nc2cccnc2)ccc1Cl | -1.1%
64 | CC1=NN(c2ccc(S(N)(=O)=O)cc2)C(=O)/C1=C\c1ccc(-c2ccc(C(=O)OC(C)C)cc2)o1 | -1.6%
65 | Cc1c(N(C(=O)c2cccc(Cl)c2)C(C)C)c(=O)n(-c2ccccc2)n1C | -7.9%
66 | COC(=O)Nc1ccc(S(=O)(=O)N2CCN(c3ccccc3OC)CC2)cc1 | -59.1%
67 | CC(=O)c1sc(NC(=O)c2cc(Cl)ccc2[N+](=O)[O-])nc1C | 4.8%
68 | CCCCCOC(=O)CSc1nnc(-c2ccccc2Cl)o1 | -27.4%
69 | CCOc1ccc(-n2c(O)c(C=C3C=CC=N3)c(=O)[nH]c2=O)cc1 | 3%
70 | COc1ccccc1NC(=O)C1=C(C)Nc2sc(C#N)c(N)c2C1c1ccco1 (stereo not drawn) | 4.4%
71 | CC(=Nc1cc(Cl)ccc1O)c1c(-c2ccccc2)[nH]n(-c2nc3ccccc3s2)c1=O | 2.5%
72 | Cc1cc(C=C2C(=O)NC(=S)NC2=O)c(C)n1-c1ccc(F)cc1 | 0.6%

Row | Compound | inhibition
73 | COc1cccc(C2/C(=C(\O)c3ccc(Cl)cc3)C(=O)C(=O)N2c2cccnc2)c1 (stereo not drawn) | -0.3%
74 | CCOc1ccc(-c2cc(C(=O)Nc3ccncc3)c3ccccc3n2)cc1 | -20.9%
75 | O=C(Nc1cccc(Br)c1)C(=O)NC1CCCC1 | -18.7%
76 | COc1cccc(OCCOc2cccc(/C=C3/SC(=S)N(Cc4ccccc4)C3=O)c2)c1 | 112% (active)
77 | CC(C)c1ccc(NC(=O)CN(c2ccc(Oc3ccccc3)cc2)S(C)(=O)=O)cc1 | -26.4%
78 | CC(C)(C)c1cc(Br)ccc1OCC(=O)Nc1ccccc1[N+](=O)[O-] | -0.7%
79 | CCOC(=O)c1sc(C)c(C(N)=O)c1N | 0.2%
80 | C=CCN1C(=O)/C(=C\c2cccn2-c2cccc([N+](=O)[O-])c2)C(=O)NC1=S | 85.9% (active)
81 | CCCOC(=O)c1ccc(NC(=O)c2ccc(OCc3ccccc3)cc2)cc1 | 109% (active)
82 | O=C1/C(=C/c2ccc(-c3ccc(Cl)cc3C(=O)O)o2)Sc2ccccc21 | 15.2%
83 | Cc1cc(NC(=O)C2CCCCC2)cc(C)c1O | -10.1%
84 | CCOc1ccc(N2C(=O)S/C(=C\c3ccccc3OC)C2=O)cc1 | -12.5%
85 | Cc1ccc(C2=C/C(=C\c3cccnc3)C(=O)O2)cc1 | 14.8%
86 | O=C(Nc1ccccc1C(=O)O)c1ccc(NC(=O)c2cccs2)cc1 | -7.6%
87 | COc1cccc(NC(=O)CN(c2cccc([N+](=O)[O-])c2)S(=O)(=O)c2ccccc2)c1 | -23.4%
88 | C=C(C)COc1ccc2oc(-c3ccccc3)c(C(=O)O)c2c1 | -5.7%
89 | Cc1cc(/C=C2/NC(=S)NC2=O)c(C)n1-c1ccc(N2CCOCC2)cc1 | 61.6% (active)
90 | CC1=C(C(=O)Nc2ccc(C)cc2)C(c2ccc([N+](=O)[O-])cc2)NC(=O)N1 (stereo not drawn) | -6.8%
91 | COc1ccc([N+](=O)[O-])cc1NC(=O)CCc1ccccc1 | -10.6%
92 | COc1ccc(OC)c(/C=C/C(=O)Nc2ccc(N(C)C)cc2)c1 | -29.5%
93 | Cc1ncc(C[n+]2csc3ccccc32)c(N)n1 | 23.5%
